For some of these results: Results with a measured potency or affinity are listed apart.

The values below come from ChEMBL document CHEMBL3988442, “University of Dundee, Small-Polar-MMV Screening Library” (2021).

The target in test [1] is T1, Methionyl-tRNA synthetase, putative (Leishmania donovani (strain BPK282A1)) (UniProt E9BF75).
T1 sequence (whole entry): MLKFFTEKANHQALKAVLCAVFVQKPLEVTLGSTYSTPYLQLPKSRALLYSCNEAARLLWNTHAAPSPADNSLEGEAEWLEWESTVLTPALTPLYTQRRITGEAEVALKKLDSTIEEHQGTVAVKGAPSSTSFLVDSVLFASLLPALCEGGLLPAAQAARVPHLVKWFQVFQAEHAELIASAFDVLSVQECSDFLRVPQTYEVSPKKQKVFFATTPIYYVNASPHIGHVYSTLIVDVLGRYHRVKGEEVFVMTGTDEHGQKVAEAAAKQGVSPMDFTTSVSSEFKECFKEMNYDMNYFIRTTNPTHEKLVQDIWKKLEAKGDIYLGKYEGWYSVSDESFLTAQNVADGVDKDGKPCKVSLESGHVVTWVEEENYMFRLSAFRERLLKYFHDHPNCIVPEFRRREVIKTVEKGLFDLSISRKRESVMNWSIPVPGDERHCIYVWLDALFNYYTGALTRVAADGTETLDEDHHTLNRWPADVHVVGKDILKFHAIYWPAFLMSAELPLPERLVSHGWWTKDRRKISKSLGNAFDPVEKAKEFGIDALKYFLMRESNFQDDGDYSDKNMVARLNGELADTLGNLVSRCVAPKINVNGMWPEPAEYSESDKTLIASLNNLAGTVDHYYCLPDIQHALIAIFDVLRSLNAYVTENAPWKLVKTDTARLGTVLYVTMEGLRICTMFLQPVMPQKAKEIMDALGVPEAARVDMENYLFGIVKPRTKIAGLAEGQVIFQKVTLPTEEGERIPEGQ
Put plainly: Leishmania donovani Methionine tRNA synthetase (LdMetRS):v7. Dose response assay. It is filed as functional. Details: conc 80 nM, time 150 minutes.

Test [2] has as its target Protein translocase subunit SecA (Escherichia coli (strain K12)) (UniProt P10408). Put plainly: Assay to Identify E. coli SecA ATPase Inhibitors. Details: scale not given: direction of the effect not stated beside the values. The note with it: 30 µM. It is filed as functional.
For test [3], the target named is T2, Ubiquitin-activating enzyme e1, putative (Leishmania donovani (strain BPK282A1)) (UniProt E9BSI1).
T2 sequence (whole entry): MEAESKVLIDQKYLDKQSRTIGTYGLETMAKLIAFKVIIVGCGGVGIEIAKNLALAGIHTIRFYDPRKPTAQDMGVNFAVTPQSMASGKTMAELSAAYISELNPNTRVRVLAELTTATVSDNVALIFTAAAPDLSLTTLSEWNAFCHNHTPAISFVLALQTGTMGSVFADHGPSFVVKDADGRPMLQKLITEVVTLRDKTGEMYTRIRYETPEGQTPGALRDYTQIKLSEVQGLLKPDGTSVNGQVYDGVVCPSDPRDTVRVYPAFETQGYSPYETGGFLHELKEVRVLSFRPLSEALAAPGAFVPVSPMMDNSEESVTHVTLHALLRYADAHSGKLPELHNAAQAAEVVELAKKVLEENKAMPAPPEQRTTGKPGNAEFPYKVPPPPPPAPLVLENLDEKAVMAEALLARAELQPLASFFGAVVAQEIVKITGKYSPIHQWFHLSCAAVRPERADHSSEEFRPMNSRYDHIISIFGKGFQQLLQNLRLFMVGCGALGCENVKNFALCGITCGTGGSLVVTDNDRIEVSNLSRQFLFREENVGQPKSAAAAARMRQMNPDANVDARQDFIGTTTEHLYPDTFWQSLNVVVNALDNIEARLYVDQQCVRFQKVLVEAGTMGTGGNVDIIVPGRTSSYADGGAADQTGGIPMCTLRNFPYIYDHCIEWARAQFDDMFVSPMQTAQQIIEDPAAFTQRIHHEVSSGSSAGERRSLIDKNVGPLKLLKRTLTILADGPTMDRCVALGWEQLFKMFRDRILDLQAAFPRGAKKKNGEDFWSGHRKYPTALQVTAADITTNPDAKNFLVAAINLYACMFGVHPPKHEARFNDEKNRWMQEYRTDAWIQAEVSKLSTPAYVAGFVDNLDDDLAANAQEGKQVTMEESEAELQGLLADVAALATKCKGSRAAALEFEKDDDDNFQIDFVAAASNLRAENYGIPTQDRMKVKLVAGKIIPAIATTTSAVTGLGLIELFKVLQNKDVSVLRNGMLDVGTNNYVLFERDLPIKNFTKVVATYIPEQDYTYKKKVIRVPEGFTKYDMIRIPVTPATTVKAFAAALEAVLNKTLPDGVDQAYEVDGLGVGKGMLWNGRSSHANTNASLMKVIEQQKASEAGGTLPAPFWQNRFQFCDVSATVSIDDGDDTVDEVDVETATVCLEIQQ
In words: Leishmania donovani Ubiquitin Activating Enzyme (LdE1). Details: scale not given: direction of the effect not stated beside the values. It is filed as functional. The note with it: 30 µM.

Test [4] deals with AMP-activated protein kinase, AMPK (Homo sapiens) (UniProt P54646+O43741+P54619+Q9UGJ0+Q9Y478+Q13131+Q9UGI9). Put plainly: AMP-dependent Kinase enzyme assay. An in vitro enzyme assay that detects ADP turnover that is directly proportional to AMPK activity. This uses naive AMPK that is activated during the assay with MK-8722. It is filed as functional. Details: scale not given: direction of the effect not stated beside the values. The note with it: 30 µM.

For test [5], the target named is Sialic acid-binding Ig-like lectin 9 (Homo sapiens) (UniProt Q9Y336). Put plainly: Hs-Siglec9 ALPHAscreen SOP 20170721. Details: scale not given: direction of the effect not stated beside the values. The note with it: 10 µM.
The test system of another test is Trypanosoma cruzi. Put plainly: Trypanosoma cruzi phosphomannomutase and mannose-1-phosphate guanylyltransferase assay. It is filed as functional. Details: scale not given: direction of the effect not stated beside the values. The note with it: 10 µM.
Test [6] concerns the target T3, Arginase-2, mitochondrial (Homo sapiens) (UniProt P78540).
T3 sequence (whole entry): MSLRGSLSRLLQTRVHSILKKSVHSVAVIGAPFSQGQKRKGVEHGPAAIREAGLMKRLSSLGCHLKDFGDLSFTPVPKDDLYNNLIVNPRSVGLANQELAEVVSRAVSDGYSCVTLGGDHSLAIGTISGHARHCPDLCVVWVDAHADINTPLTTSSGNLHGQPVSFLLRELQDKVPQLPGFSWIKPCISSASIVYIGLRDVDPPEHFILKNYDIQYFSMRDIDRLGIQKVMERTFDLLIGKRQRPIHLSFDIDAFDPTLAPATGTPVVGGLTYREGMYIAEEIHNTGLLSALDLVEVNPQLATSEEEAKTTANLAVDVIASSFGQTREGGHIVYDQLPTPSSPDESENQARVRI
Put plainly: in vitro enzyme assay to detect the production of urea directly proportional to the activity of Arginase II. The note with it: 33.3 µM. Details: scale not given: in the data most compounds retested in dose-response had high values. It is filed as functional.

The target of test [7] is T4, Proteasome subunit beta (Trypanosoma cruzi) (UniProt O96673).
T4 sequence (whole entry): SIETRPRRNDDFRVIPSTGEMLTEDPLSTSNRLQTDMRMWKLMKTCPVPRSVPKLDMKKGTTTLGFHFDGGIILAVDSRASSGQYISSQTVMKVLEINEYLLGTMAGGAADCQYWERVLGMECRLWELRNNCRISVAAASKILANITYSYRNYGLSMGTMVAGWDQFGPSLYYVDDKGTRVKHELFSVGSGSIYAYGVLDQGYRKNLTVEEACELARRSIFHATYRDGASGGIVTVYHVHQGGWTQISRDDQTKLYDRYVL
Put plainly: Trypanosoma cruzi proteasome chymotrypsin-like activity (TcProtChymo) assay. It is filed as functional. Details: scale not given: in the data most compounds retested in dose-response had high values. The note with it: 9.37 µM.

For the next test, the species on record is Homo sapiens. In words: To identify inhibition of the IFN signalling (Jak-Stat) pathway via expression of an eGFP reporter gene under the control of an IFN-stimulated response element (ISRE) containing MxA promoter. It is filed as functional. Details: scale not given: direction of the effect not stated beside the values. The note with it: 30 µM. On the technique in general: Reporter assays use an easily measured gene product as a stand-in for the process of interest.

Test [8] deals with T5, Tyrosyl-tRNA synthetase, putative (Trypanosoma cruzi (strain CL Brener)) (UniProt Q4DSP6).
T5 sequence (whole entry): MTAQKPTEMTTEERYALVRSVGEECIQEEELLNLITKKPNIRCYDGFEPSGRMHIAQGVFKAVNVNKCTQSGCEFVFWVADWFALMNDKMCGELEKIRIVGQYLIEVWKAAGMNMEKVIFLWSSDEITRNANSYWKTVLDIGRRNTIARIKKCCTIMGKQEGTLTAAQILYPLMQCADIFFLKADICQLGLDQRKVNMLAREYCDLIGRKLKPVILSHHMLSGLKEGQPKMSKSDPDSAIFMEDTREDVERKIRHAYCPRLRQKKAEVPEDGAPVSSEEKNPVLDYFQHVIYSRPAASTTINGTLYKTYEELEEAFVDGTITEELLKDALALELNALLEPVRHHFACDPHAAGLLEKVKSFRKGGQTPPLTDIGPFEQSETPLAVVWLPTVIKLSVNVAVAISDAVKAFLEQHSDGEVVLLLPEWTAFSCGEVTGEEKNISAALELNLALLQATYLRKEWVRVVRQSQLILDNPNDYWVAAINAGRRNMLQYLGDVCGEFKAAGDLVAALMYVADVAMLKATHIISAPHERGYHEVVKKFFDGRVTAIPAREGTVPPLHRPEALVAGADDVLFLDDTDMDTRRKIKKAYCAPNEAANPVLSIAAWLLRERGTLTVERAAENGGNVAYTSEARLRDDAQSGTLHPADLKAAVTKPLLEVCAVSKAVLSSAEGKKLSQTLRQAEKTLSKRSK
Put plainly: Trypanosoma cruzi tyrosyl tRNA synthetase (TcYRS) _High Tyrosine SOP. The note with it: 30 µM. Details: scale not given: in the data most compounds retested in dose-response had high values. It is filed as functional.

Test [9] has as its target T5, Tyrosyl-tRNA synthetase, putative (Trypanosoma cruzi (strain CL Brener)). Put plainly: Trypanosoma cruzi tyrosyl tRNA synthetase (TcYRS) SOP. It is filed as functional. Details: scale not given: direction of the effect not stated beside the values. The note with it: 30 µM.
The target of test [10] is Chromo domain-containing protein 1 (Saccharomyces cerevisiae (strain ATCC 204508 / S288c) (Baker's yeast)) (UniProt P32657). In words: ScCHD-1 Enzyme Inhibition Assay. It is filed as functional. Details: scale not given: in the data most compounds retested in dose-response had high values. The note with it: 30 µM.
Chain of Chromo domain-containing protein 1 (Saccharomyces cerevisiae (strain ATCC 204508 / S288c) (Baker's yeast)) (P32657 whole entry, the tested form may be a part): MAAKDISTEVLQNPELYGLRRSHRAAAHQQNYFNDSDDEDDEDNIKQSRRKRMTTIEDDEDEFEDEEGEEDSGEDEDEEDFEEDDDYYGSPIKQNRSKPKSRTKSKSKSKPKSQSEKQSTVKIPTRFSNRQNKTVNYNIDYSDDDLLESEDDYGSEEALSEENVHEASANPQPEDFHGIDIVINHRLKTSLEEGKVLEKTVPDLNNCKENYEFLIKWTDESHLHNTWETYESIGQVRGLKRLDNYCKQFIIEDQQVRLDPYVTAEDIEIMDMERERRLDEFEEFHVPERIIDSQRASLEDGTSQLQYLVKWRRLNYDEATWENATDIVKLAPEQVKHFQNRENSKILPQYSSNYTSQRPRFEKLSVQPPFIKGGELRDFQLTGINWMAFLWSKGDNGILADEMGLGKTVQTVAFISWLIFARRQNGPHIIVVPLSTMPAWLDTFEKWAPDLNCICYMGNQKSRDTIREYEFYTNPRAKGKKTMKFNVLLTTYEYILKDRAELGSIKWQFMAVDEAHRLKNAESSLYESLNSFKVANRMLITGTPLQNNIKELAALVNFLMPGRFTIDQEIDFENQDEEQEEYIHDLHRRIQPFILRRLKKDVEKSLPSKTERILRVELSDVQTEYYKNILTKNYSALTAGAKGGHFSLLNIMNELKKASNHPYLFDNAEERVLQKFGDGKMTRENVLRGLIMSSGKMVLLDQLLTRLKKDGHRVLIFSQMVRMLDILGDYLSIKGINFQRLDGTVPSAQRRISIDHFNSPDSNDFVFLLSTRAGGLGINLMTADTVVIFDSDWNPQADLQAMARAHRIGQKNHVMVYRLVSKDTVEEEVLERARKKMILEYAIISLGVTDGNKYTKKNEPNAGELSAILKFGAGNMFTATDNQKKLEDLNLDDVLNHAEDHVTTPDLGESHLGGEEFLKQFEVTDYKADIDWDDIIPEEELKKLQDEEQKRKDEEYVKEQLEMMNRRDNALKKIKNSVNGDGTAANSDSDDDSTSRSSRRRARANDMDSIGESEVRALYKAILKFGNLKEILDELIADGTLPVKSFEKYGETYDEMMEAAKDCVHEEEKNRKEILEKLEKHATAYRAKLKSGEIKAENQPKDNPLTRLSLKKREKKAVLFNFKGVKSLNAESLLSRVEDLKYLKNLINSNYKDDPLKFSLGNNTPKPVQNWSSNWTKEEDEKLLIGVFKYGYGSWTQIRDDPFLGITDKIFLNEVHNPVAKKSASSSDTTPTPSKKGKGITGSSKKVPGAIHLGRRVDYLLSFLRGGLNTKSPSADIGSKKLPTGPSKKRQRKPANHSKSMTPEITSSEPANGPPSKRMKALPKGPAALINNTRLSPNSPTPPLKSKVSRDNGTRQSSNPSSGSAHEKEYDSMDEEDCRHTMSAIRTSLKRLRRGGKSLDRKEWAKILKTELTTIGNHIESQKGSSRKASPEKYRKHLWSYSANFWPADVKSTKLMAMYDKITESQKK

Chain of Sialic acid-binding Ig-like lectin 9 (Homo sapiens) (Q9Y336 whole entry): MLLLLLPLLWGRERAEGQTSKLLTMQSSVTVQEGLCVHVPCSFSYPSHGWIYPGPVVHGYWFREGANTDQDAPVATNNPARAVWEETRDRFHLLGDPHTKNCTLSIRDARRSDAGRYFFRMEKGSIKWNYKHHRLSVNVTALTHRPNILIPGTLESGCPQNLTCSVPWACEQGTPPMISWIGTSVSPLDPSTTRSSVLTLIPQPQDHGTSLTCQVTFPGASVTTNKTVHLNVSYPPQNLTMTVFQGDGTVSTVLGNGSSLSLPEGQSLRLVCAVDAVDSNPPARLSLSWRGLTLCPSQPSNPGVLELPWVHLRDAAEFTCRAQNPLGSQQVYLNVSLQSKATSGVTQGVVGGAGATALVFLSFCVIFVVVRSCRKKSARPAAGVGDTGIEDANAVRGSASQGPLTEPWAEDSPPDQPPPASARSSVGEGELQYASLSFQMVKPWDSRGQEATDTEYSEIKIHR
Chain of Protein translocase subunit SecA (Escherichia coli (strain K12)) (P10408 whole entry): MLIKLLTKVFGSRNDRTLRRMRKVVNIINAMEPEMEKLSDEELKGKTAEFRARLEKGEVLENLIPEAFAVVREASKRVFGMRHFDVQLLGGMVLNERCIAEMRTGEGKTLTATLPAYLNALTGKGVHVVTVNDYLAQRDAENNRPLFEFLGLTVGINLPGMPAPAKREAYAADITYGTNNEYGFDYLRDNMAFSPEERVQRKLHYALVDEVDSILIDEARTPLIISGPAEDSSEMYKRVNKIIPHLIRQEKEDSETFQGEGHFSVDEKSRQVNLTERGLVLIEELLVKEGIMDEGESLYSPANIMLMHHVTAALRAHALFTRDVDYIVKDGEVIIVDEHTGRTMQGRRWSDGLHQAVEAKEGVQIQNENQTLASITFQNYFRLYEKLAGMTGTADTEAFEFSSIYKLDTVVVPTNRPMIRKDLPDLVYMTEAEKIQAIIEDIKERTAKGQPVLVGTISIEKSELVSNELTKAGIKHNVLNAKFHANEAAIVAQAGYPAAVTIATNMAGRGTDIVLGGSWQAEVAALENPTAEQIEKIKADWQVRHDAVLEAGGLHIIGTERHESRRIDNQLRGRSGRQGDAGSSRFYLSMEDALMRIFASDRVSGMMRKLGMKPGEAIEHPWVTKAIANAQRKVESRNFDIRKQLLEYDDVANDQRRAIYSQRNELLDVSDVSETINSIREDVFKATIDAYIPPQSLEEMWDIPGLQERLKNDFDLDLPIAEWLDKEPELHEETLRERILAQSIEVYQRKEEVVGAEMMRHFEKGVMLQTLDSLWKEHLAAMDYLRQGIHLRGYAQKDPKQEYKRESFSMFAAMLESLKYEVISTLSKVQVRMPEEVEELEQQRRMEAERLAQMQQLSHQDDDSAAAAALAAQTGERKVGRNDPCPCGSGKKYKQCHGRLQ

In the case of `Cn1ncc2c(NCCO)nc(Nc3ccc(F)c(F)c3)nc21`, the PXC50 in [1] (BOTTOM 1.675324724, HILLSLOPE 0.887004354, MAX_EFFECT 86.8852459, TOP 97.31963994) came to 5.01; in test [1] (BOTTOM 3.874295481, HILLSLOPE 1.000014766, MAX_EFFECT 87.03703704, TOP 93.55609097), 5.08; in test [1] (BOTTOM 3.975924252, HILLSLOPE 0.806965021, MAX_EFFECT 84.10596026, TOP 99.5157675), 4.91; in test [1] (BOTTOM 7.489204203, HILLSLOPE 1.122010423, MAX_EFFECT 83.60655738, TOP 90.20006383), 4.96; in test [1] (BOTTOM -1.215365939, HILLSLOPE 0.665929937, MAX_EFFECT 87.19646799, TOP 108.6182019), 4.92.

`CCN(CC)c1ccc2ccc(C(=O)NC3CC3)cn12`: the PXC50 in test [1] (MAX_EFFECT 23.88888889), in test [1] (MAX_EFFECT 27.69953052), in [1] (MAX_EFFECT 36.60245184), in [1] (MAX_EFFECT 45.65217391) and in test [1] (MAX_EFFECT 46.2585034) was below 4 each time.

In the case of `Cc1ccccc1C1(CNc2nnc(C)c(C)c2C#N)CCOCC1`, the PXC50 in [1] (MAX_EFFECT 12.82660333) and in [1] (MAX_EFFECT 19.54225352) was below 4 each time. The Percent Effect in [2] is -3.65%; in test [3] it was 0%; in test [4] it was -11.2%; in test [5], 2.86%; in the test with Trypanosoma cruzi it was -0.193%; in [6], -0.952%. In addition, the Percent Effect in [7] is 9.31%; in the test filed under Homo sapiens, 19.4%; in test [8], 2.65%; in test [9], 0%; in [10], -3.83%.

On to `CCc1ccc(-c2cc(C(F)(F)F)nc(N3CCC(N)CC3)n2)cc1`, for which the PXC50 amounted to 4.56 in test [1] (BOTTOM 0.706388919, HILLSLOPE 2.15610203, MAX_EFFECT 103.8387716, TOP 100.0); 4.35 in test [1] (BOTTOM 1.827311561, HILLSLOPE 2.684909792, MAX_EFFECT 98.40510367, TOP 100.0); 4.34 in test [1] (BOTTOM 4.066049008, HILLSLOPE 2.434171465, MAX_EFFECT 89.60138648, TOP 100.0); 4.46 in test [1] (BOTTOM 4.927859372, HILLSLOPE 1.513560957, MAX_EFFECT 87.5, TOP 100.0); 4.19 in test [1] (BOTTOM -3.243969643, HILLSLOPE 5.145586142, MAX_EFFECT 85.90604027, TOP 95.73252463).
